Laboratory results: PubChem BioAssay AID504465 (National Center for Advancing Translational Sciences (NCATS), 2011)
Screen size: about 2,100 compounds; about 210 (10%) were called active. Another 53% or so got no clear call; they are omitted. Calls follow the shape of the dose curve; as a rule, active = well fitted inhibition curve with a large enough effect; inconclusive = small, poorly fitted or top-dose-only effect, or effect the other way; inactive = no such curve, though single readings can be large or run the other way. This is one part of the list.

assay: IN Cell qHTS Assay for Inhibitors of the mTORC1 Signaling Pathway in MEF (Tsc2-/-, p53-/-) Cells: Sytravon; details: phospho-rpS6 immunofluorescence, 24 h; series mostly up to 38.3 µM; activity, negative = inhibition: at the top concentration; also: nearly all actives have a fitted effect of over 60% in size;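 as to activity, negative = inhibition: plate controls were DMSO wells for no effect and 7.5 nM rapamycin full pathway inhibition for full effect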
In short: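 Tsc2-/-, p53-/- MEFs (empty-vector) treated with compound 24 h at 37 degree Celsius, then fixed and stained for phospho-rpS6 Ser235/236 (Alexa-488) plus Hoechst. Reported as % positive cells, thresholds set against 7.5 nM rapamycin and DMSO wells.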
Potency is read from the fitted curve at half-maximal effect.

| SMILES | activity, negative = inhibition | Potency |
| --- | --- | --- |
| CCN(CC)S(=O)(=O)c1ccc2c(c1)N(CC(=O)NCCCN1CCN(c3cc(C)ccc3C)CC1)C(=O)CO2 | 0% (inactive) | – |
| COc1ccc(-c2cc(NCc3ccc(C)cc3)n3cnnc3n2)cc1 | -18.2% (inactive) | – |
| COc1ccc(CNC(=O)C2CCC(CNS(=O)(=O)c3cccs3)CC2)cc1 (stereo not given) | 21.6% (inactive) | – |
| O=C(Nc1cc(Cl)cc(Cl)c1)c1ccc(F)c(S(=O)(=O)N2CCCCCC2)c1 | 6.25% (inactive) | – |
| CCc1ccccc1NC(=O)CSc1nnc(COc2ccccc2Cl)o1 | 2.63% (inactive) | – |
| O=C(Nc1cc(Cl)cc(Cl)c1)c1ccc(F)c(S(=O)(=O)NC2CCCCC2)c1 | 6.25% (inactive) | – |
| COc1ccc(N2CCN(CCCNC(=O)c3cc(Nc4ccccc4OC)nc4ccccc34)CC2)cc1 | 0% (inactive) | – |
| Cc1nn(C)c2c1c(-c1ccccc1)cc(=O)n2Cc1ccccc1C#N | 0.892% (inactive) | – |
| CCOC(=O)C1CCN(C(=O)CSc2c3c(nc4ccc(Cl)cc24)CCCC3)CC1 | -16.3% (inactive) | – |
| COc1ccc(OC)c(NC(=O)c2c(NCc3ccc(OC)c(OC)c3)sc3c2CCC(C)C3)c1 (stereo not given) | 0% (inactive) | – |
| Cc1ccc(NC(=O)c2cc(S(=O)(=O)NCCC3=CCCCC3)ccc2F)cc1F | 6.25% (inactive) | – |
| CC(C)c1ccc(NC(=O)c2cc(S(=O)(=O)NCCC3=CCCCC3)ccc2F)cc1 | 6.25% (inactive) | – |
| CC(=O)N1CCc2cc(CNS(=O)(=O)c3cccs3)ccc21 | 21.8% (inactive) | – |
| CCOc1ccc(N(C(=O)Cn2nnc3ccccc32)C(C(=O)NCc2ccccc2)c2ccc(OC)cc2)cc1 (stereo not given) | -3.48% (inactive) | – |
| COc1ccc(-n2nnc(-c3nsc(NC(=O)c4ccc(C)c(C)c4)n3)c2C)cc1Cl | -25.9% (inactive) | – |
| CC(C)(C)C1CCc2c(sc(NC(=O)c3cccc(Cl)c3)c2C(N)=O)C1 (stereo not given) | – | 7360 nM (active) |
| COc1ccc(S(=O)(=O)N(C)Cc2nc(-c3cccc(C)c3)no2)cc1 | -29.1% (inactive) | – |
| CCCN1C(=O)C(Cc2nc3ccccc3c(=O)n2CC)c2ccccc21 (stereo not given) | -18.6% (inactive) | – |
| COc1ccc(CCNC(=O)c2nn(C)c3c2CSc2ccccc2-3)cc1OC | -7.86% (inactive) | – |
| CCCN1C(=O)c2[nH]nc(-c3ccccc3O)c2C1c1cccc(OCc2ccccc2)c1 (stereo not given) | -14.6% (inactive) | – |
| CCOC(=O)C1CCCN(C(=O)Cn2c(=O)cc(C)c3c(C)nn(C)c32)C1 (stereo not given) | -0.372% (inactive) | – |
| CC(C)Oc1ccccc1-c1nc(SCC(=O)c2ccc(F)cc2)n[nH]1 | -19.3% (inactive) | – |
| COc1ccc(OC)c(NC(=O)Cn2c(=O)n(Cc3ccccc3)c(=O)c3ccccc32)c1 | -2.9% (inactive) | – |
| COc1cc(C(=O)n2nc(C)c(Sc3ccc(Cl)cc3)c2C)cc(OC)c1OC | – | 11700 nM (active) |

| SMILES | activity, negative = inhibition | Potency |
| --- | --- | --- |
| COc1ccc(NC(=O)c2ccco2)cc1NC(=O)COc1ccc(Cl)c(C)c1 | -24% (inactive) | – |
| CCc1ccc(S(=O)(=O)c2nnn(-c3cccc(C)c3)c2N)cc1 | 2.14% (inactive) | – |
| CN1CCc2c(sc(NC(=O)CSc3ccc(F)cc3)c2-c2nc3ccccc3s2)C1 | -2.19% (inactive) | – |
| COc1ccccc1N1CCN(C(=O)c2nc(SC)ncc2Cl)CC1 | -10.7% (inactive) | – |
| Cc1ccccc1OCCn1c(=N)n(C(C)C)c2ccccc21 | – | 9270 nM (active) |
| COc1ccccc1N1CCN(CC(O)COc2ccc(C)cc2C(C)(C)C)CC1 (stereo not given) | 15.3% (inactive) | – |
| CCS(=O)(=O)c1ncc(Cl)c(C(=O)N2CCN(c3ccc(OC)cc3)CC2)n1 | – | 4650 nM (active) |
| COc1ccc(Cn2c(C(=O)O)c(CNC3CCCCCC3)c3ccc(OC)cc32)cc1 | -22.6% (inactive) | – |
| CCS(=O)(=O)c1ncc(Cl)c(C(=O)Nc2ccc(S(=O)(=O)N(C)c3ccccc3)cc2)n1 | – | 927 nM (active) |
| COc1cccc(-c2nnc3sc(CN4CCCCC4)cn23)c1 | – | 14700 nM (active) |
| O=C(NCC1CCN(Cc2ccccc2Cl)CC1)c1cc2ccc3cccnc3c2[nH]1 | -19.1% (inactive) | – |
| CCS(=O)(=O)c1ncc(Cl)c(C(=O)N2CCN(c3cccc(Cl)c3)CC2)n1 | – | 2610 nM (active) |
| CS(=O)(=O)c1ncc(Cl)c(C(=O)N2CCN(c3cccc(Cl)c3)CC2)n1 | – | 521 nM (active) |
| COc1ccc(CNC(=O)C2CCN(S(=O)(=O)c3ccc(C)cc3)CC2)cc1 | -9.16% (inactive) | – |
| COc1ccc(OC)c(Nc2ncnc3c2cnn3-c2cccc(Cl)c2)c1 | 6.25% (inactive) | – |
| Cc1cc(C)c(NC(=O)Cn2cc(S(=O)(=O)Cc3ccccc3F)c3ccccc32)c(C)c1 | -29.4% (inactive) | – |
| COc1ccc(C(=O)NC(c2ccccc2Cl)c2cc(Cl)c3cccnc3c2O)cc1 (stereo not given) | 0% (inactive) | – |
| Cc1cccc(-n2c(C)nc3cc(C(=O)NC4CCCCCC4)ccc32)c1 | 6.25% (inactive) | – |
| N=c1n(CCN2CCCCC2)c2ccccc2n1CC(O)COc1ccc(Cl)cc1Cl (stereo not given) | – | 2610 nM (active) |
| CCOC(=O)c1cc(S(=O)(=O)NCc2ccc(C)cc2)[nH]n1 | -2.92% (inactive) | – |
| Cc1ccc(OCCn2c(CNc3cccc(C)c3)nc3ccccc32)cc1 | 3.56% (inactive) | – |
| CCOC(=O)C(Cc1c[nH]c2ccccc12)NC(=O)COc1ccc(Cl)cc1 (stereo not given) | 0% (inactive) | – |
| CCS(=O)(=O)c1ncc(Cl)c(C(=O)Nc2ccccc2)n1 | – | 2610 nM (active) |
| O=C(NCc1ccccc1Cl)c1nnc(Cc2cccc(F)c2)o1 | -10.8% (inactive) | – |

| SMILES | activity, negative = inhibition | Potency |
| --- | --- | --- |
| Cc1ccccc1OCc1cc(=O)n2c(-c3ccccc3)csc2n1 | 7.14% (inactive) | – |
| CCc1cccc(NC(=O)c2ccc(CNS(=O)(=O)c3ccc4c(c3)C(C)(C)C(=O)N4C)cc2)c1 | -6.44% (inactive) | – |
| CN(C)CCNC(=O)c1ccc(-n2c(-c3ccccc3)cc3c2CCCCC3)cc1 | -13.6% (inactive) | – |
| Cc1oc2ncnc(N3CCCCC3)c2c1C(=O)N1CCN(c2cccc(Cl)c2)CC1 | -0.832% (inactive) | – |
| O=C(Cn1cc(SCc2cccc(C(F)(F)F)c2)c2ccccc21)N1CCCCCC1 | -22.9% (inactive) | – |
| COc1ccc(CNC(=O)c2c(Nc3ccccc3C)sc(C(=O)c3ccccc3)c2N)cc1 | -15.4% (inactive) | – |
| CCCCCn1c(=N)n(CC(O)COc2cccc(C)c2)c2ccccc21 (stereo not given) | – | 2610 nM (active) |
| CCC1=Nc2cc(C(=O)NCC(C)c3ccccc3)ccc2Sc2ccc(C)cc21 (stereo not given) | 3.53% (inactive) | – |
| CC(C)(C)c1ccc(S(=O)(=O)NCc2ccc3c(c2)CCN3C(=O)c2ccccc2)cc1 | 2.27% (inactive) | – |
| CCn1c(=N)n(CCOc2ccc(Br)cc2)c2ccccc21 | – | 6560 nM (active) |
| Cc1cccc(Cn2c(=O)n(CCCC(=O)NCc3ccccc3Cl)c(=O)c3ccccc32)c1 | -5.71% (inactive) | – |
| CCCCn1c(=N)n(CCOc2ccccc2OC)c2ccccc21 | – | 6560 nM (active) |
| COc1ccc2c(c1)c(=O)c(C(=O)c1ccc(C)cc1)cn2Cc1ccccc1F | -12.8% (inactive) | – |
| CCN(c1ccccc1)S(=O)(=O)c1ccc(NC(=O)c2nc(S(C)(=O)=O)ncc2Cl)cc1 | – | 2070 nM (active) |
| CCCS(=O)(=O)c1ncc(Cl)c(C(=O)Nc2c(C(=O)Nc3ccccc3)oc3ccccc23)n1 | – | 2070 nM (active) |
| Oc1ccccc1-c1nc(-c2cccs2)c(-c2cccs2)[nH]1 | -1.5% (inactive) | – |
| O=c1ccc(-c2ccccc2)nn1Cc1ccc(F)cc1Cl | -5.19% (inactive) | – |
| COc1ccc(Nc2cc(C(=O)NCCCN(C)Cc3ccccc3)c3ccccc3n2)cc1OC | 0% (inactive) | – |
| Cc1ccc(-c2noc(CCCC(=O)NCc3ccco3)n2)cc1 | -11.7% (inactive) | – |
| CCC(C)NC(=O)c1cc(Sc2cccc(Cl)c2)nc2ccccc12 (stereo not given) | 6.25% (inactive) | – |
| COc1cc(Nc2nc(SCC(=O)c3ccc(Cl)c(Cl)c3)nc3ccccc23)cc(OC)c1 | -6.06% (inactive) | – |
| CN(C)C(=O)c1c(NC(=O)c2ccccc2F)sc2c1CCCC2 | 3.93% (inactive) | – |
| COc1ccc(C2(Nc3cccc(C(=O)O)c3C)C(=O)c3ccccc3C2=O)cc1 | -0.529% (inactive) | – |
| CCNC(=O)c1c(NC(=O)c2nc(S(=O)(=O)CC)ncc2Cl)sc2c1CCCC2 | – | 2070 nM (active) |

| SMILES | activity, negative = inhibition | Potency |
| --- | --- | --- |
| CC(=O)c1cccc(NS(=O)(=O)c2ccc3[nH]c4c(c3c2)CCCCC4)c1 | 1.08% (inactive) | – |
| CCn1c2c(c(=O)n3ncc(C(=O)N4CCN(c5ccc(Cl)cc5)CC4)c13)CN(Cc1ccc(OC)cc1)CC2 | -6.81% (inactive) | – |
| Cc1ccc(-c2nc3scc(CCNC(=O)c4cccc(Br)c4)n3n2)cc1 | 0% (inactive) | – |
| C=CCc1cccc2cc(-c3nc4ccc(C)cc4[nH]3)c(=O)oc12 | -4.54% (inactive) | – |
| Cc1cc(C)cc(NS(=O)(=O)c2ccc(-c3cc(C)no3)s2)c1 | 1.3% (inactive) | – |
| COc1ccc(N2CCN(C(=O)CSCc3ccc(C)cc3)CC2)cc1 | 6.25% (inactive) | – |
| CCN(CC)CCn1c(=N)n(CCOc2ccccc2Cl)c2ccccc21 | – | 3690 nM (active) |
| CN(c1ccccc1)S(=O)(=O)c1ccc(NC(=O)c2nc(S(C)(=O)=O)ncc2Cl)cc1 | – | 736 nM (active) |
| Cc1cccc(-n2nnnc2S(C)(=O)=O)c1 | – | 1470 nM (active) |
| CC1CCCCN1S(=O)(=O)c1ccc(C(=O)Nc2sc3c(c2C(N)=O)CC(C)(C)NC3(C)C)cc1 (stereo not given) | 6.25% (inactive) | – |
| Cc1ccccc1OCC(O)Cn1c(=N)n(CCN2CCCCC2)c2ccccc21 (stereo not given) | – | 5850 nM (active) |
| Cc1ccc(Nc2cc(C)nc3nc(Cc4ccc(Cl)cc4)nn23)cc1 | -9.74% (inactive) | – |
| NS(=O)(=O)c1ccc(CCNC(=O)C2COc3ccccc3C2)cc1 (stereo not given) | 0.324% (inactive) | – |
| O=C1c2[nH]nc(-c3ccccc3O)c2C(c2ccc(Cl)cc2)N1CCc1ccccc1 (stereo not given) | -15.5% (inactive) | – |
| CCOC(=O)Cn1c(=O)n(C2CCCCC2)c2nc(-c3cccc(C)c3)nc(C(N)=O)c21 | -0.928% (inactive) | – |
| COc1cc(C2CC(=O)Nc3cc4c(cc32)OCCO4)cc(OC)c1O (stereo not given) | 5.26% (inactive) | – |
| COc1ccc(OC)c(NC2=C(c3ccccc3)C(=O)c3ccccc32)c1 | -54.5% (inactive) | – |
| CC1=Nc2cc(C(=O)NC3CCCC3)ccc2Sc2ccc(C)cc21 | -15% (inactive) | – |
| Cc1cccc(NC(=O)CSc2nc3ccccc3c3nc(CCn4cncc4C)nn23)c1 | -11.5% (inactive) | – |
| CCN(CC)CCn1c(=N)n(CC(O)COc2ccccc2C)c2ccccc21 (stereo not given) | – | 5850 nM (active) |
| Cc1cccc(Nc2ncc(NC(=O)c3cccc(F)c3)c(Nc3cccc(C)c3)n2)c1 | -24.6% (inactive) | – |
| Cc1ccc2nc(/C(C#N)=C/c3cccc(Br)c3)[nH]c2c1 | -32% (inactive) | – |
| CCCN1C(=O)c2[nH]nc(-c3ccccc3O)c2C1c1ccc(OCc2ccccc2)c(OC)c1 (stereo not given) | -29% (inactive) | – |
